The supplement of paper PMC6555819

What was measured:
Test in all cases: PBM binding z-score (relative to random genomic background probes); higher = stronger binding; sequences stand for … in GC…GCGATTGACAGCGTAGAATGAAGG
[1] = tested on: RARb homodimer (NR concentration 270 nM)
Summary of the method: (§1)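 Ligand-free nuclear receptor dimers were applied to custom Agilent 4×180K protein-binding microarrays whose double-stranded probes carried direct-repeat seeds, single-nucleotide variants, half-site ablations and random human genomic background sequences in 34-nt variable regions. Incubation lasted 1 h. Binding z-scores were computed against the random background probes from regression-normalized fluorescence.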

[2] = tested on: RARg:RXRa (NR concentration 270 nM, RXRa partner concentration 90 nM)
Summary of the method: as §1

[3] = tested on: RARg homodimer (NR concentration 270 nM)
Summary of the method: as §1

[4] = tested on: RXRa DBDmut IVT, anti-RXR (DBD mutation: RXRa K156A/R161A, NR concentration 90 nM)
Summary of the method: as §1

[5] = tested on: RXRa homodimer (NR concentration 180 nM)
Summary of the method: as §1

[6] = tested on: THRa:RXRa (NR concentration 90 nM, RXRa partner concentration 90 nM)
Summary of the method: as §1

[7] = tested on: THRa homodimer (NR concentration 90 nM)
Summary of the method: as §1

[8] = tested on: VDR:RXRa (NR concentration 270 nM, RXRa partner concentration 90 nM)
Summary of the method: as §1

[9] = tested on: VDR homodimer (NR concentration 270 nM)
Summary of the method: as §1

Row | Sequence | PBM binding z-score [1] | PBM binding z-score [2] | PBM binding z-score [3] | PBM binding z-score [4] | PBM binding z-score [5] | PBM binding z-score [6] | PBM binding z-score [7] | PBM binding z-score [8] | PBM binding z-score [9]
1 | GCTATTAGTTGAAAGGACAACCGAATGATTCTCG | 1.25 | 0.533 | 1.2 | 0.922 | 0.0459 | 0.487 | 0.292 | -0.113 | 0.311
2 | CCAACTGGGCCATCAGGTCATTGATATCAACGTT | 2.79 | 2 | 2.2 | 0.763 | 1.46 | 3.19 | 3.32 | 1.98 | 2.04
3 | GCAGACAGGTGATACGCAGGTAACTCAGGGTGGC | -0.38 | -0.066 | -0.0165 | -0.589 | 0.293 | 0.561 | -0.509 | -0.655 | -0.5
4 | ATATGTAGGTTAGCTGCGGTCATTCAGACTAGGC | 2.02 | 1.43 | 1.83 | 0.343 | 0.968 | 4.05 | 0.202 | 2.23 | 0.904
5 | CCTACTGGGCCATGGTCATTGATCAGTCAAAGCA | 0.781 | 0.494 | 0.374 | -1.27 | -0.0481 | 0.0106 | -0.543 | -0.434 | -0.137
6 | TAGGCTAGGTCAGATCGGGCCAGTATACGCTATA | 2.06 | 2.87 | 3.61 | -0.36 | 1.45 | 4.13 | -0.412 |  | -0.515
7 | AGAATCAGGTTAAGATCAGGGAAACAGAATACAT | 0.909 | 0.705 | 0.926 | 0.172 | 0.786 | 1.45 | 0.772 |  | 0.415
8 | GGAACGAGGGCATTCGAGTTGATAGGATGGCGAT | 0.729 | 1.11 | 1.28 | 3.32 | 0.734 | 3.21 | -0.299 | 3.74 | 2.9
9 | AGAATGAGGTTACCACAGATCAGGGAAACGCTTG | 0.855 | 2 | 1.62 | 1.24 | 2.61 | 2.93 | 0.878 |  | 0.395
10 | CCGACTAGGGCAAAGGTTACCATACTCAGTACGA | 2.48 | 3.78 | 2.11 | 0.743 | 4.2 | 2.14 | -0.117 | 1.61 | 0.229
11 | TCTATTCGTTGAAGGGCAACCGACGAGTCCGTTT | 1.39 | 0.744 | 0.769 | 1.49 | 0.993 | 0.507 | 0.017 | 1.08 | 1.27
12 | GGCACGAGGGCAAGTTGATAGCAGAGTTTGATGG | 1.6 | 1.91 | 2.12 | 2.06 | 1.17 | 1.23 | 0.0135 | 0.599 | 1.58
13 | GTACCAAGGTAAATAGGTCGTTGATGAGTAGGCG | 0.723 | 0.808 | 0.391 | -0.235 | 0.953 | 0.973 | -0.00878 | 0.336 | 0.628
14 | AATACAGGGTCACTAGGCCAGAGTTGGTACGAAT | 3.56 | 5.2 | 5.06 | 2.8 | 5.94 | 3.51 | 1.21 | 4.26 | 2.58
15 | CCTAGTGGGCCACGAAAGGTCATTGATTCAGTGA | 4.68 | 4.71 | 4.64 | 0.0516 | 5.09 | 3.82 | 0.453 |  | 1.99
16 | TCAGACAGGTGAAAGTAACTCAGGTACGCAGTCG | 0.326 | 0.474 | 0.598 | 1.01 | 0.974 | 0.472 | -0.0578 |  | -0.0124
